# PubChem BioAssay (NCATS)
# Inconclusive results are not listed. Where a call stands in place of a potency, no number is given. Calls of active or inactive are those of the source. Unless noted, the call rests on the fitted dose curve; in most records, active means well fitted curve in the direction sought with a large enough effect; inconclusive means small, poorly fitted or top-dose-only effect, or another doubt; inactive means no such curve, though single readings can be large; an effect the other way counts as inactive or inconclusive.
# Tests used:
# [1] = target: N-terminal Xaa-Pro-Lys N-methyltransferase 1 (Homo sapiens) (UniProt Q9BV86); test: Confirmatory qHTS for Inhibitors of N-terminal methyltransferase 1 (NTMT1): MTaseGlo Assay (AID 1645874); further: nearly all actives have a fitted effect of over 65% in size; further: potency means the concentration at half of the fitted maximal effect;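 on activity change, negative = inhibition: luminescence from SAH made as NTMT1 methylates SPKRIA peptide using SAM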
# Summary of the method: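 Inhibition was derived from luminescence after SAH-to-ATP conversion, scaled between no-enzyme and DMSO wells, then fitted by 4-parameter Hill. Conditions: 125 nM NTMT1, 100 uM SAM, 1 uM SPKRIA, 30 min RT.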
# [2] = target: Cytochrome P450 2C9 (Homo sapiens) (UniProt P11712); test: Cytochrome P450 family 2 subfamily C member 9 (CYP2C9) small molecule antagonists: luciferase biochemical (cell-free) qHTS assay (AID 1645842; active means well fitted curve in the direction sought with a large enough effect in the repeat runs; an effect the other way counts as inactive or inconclusive; further: nearly all actives have a fitted effect of over 55% in size; further: potency means the concentration at half of the fitted maximal effect)
# Summary of the method: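 P450-Glo CYP2C9 system: proluciferin substrate with enzyme in mix containing 0.4% BSA, 10 min at room temperature, then NADPH regeneration solution added and incubated 1 h at 37C. Detection reagent stopped reaction; luminescence read after 20 min as RLU.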
# [3] = target: Glutathione peroxidase 1 (Homo sapiens) (UniProt P07203); test: Primary qHTS Assay for Inhibitors of Recombinant Selenoprotein Glutathione Peroxidase 1 (GPX1) (AID 1845191); further: nearly all actives have a fitted effect of over 65% in size
# Summary of the method: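 NADPH consumption tracked by fluorescence at 340/450 nm between t=0 and t=15 min, room temperature. Final mix: 10 nM GPX1, 100 nM glutathione reductase, 1 mM GSH, 0.5 mM NADPH, 0.5 mM cumene hydroperoxide, 0.01% BSA; 30 min compound–enzyme preincubation.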
# [4] = target: Rap guanine nucleotide exchange factor 3 (Homo sapiens) (UniProt O95398); test: Confirmatory qHTS for antagonist of cAMP-regulated guanine nucleotide exchange factor 3 (EPAC1) (AID 1645880); further: potency means the concentration at half of the fitted maximal effect; nearly all actives have a fitted effect of over 55% in size
# Summary of the method: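 Released BODIPY-GDP fluoresces less than Rap1-bound BODIPY-GDP; the signal is followed at 480/540 nm at 5-min intervals over 30 min, after 5 min at room temperature. Reactions contain 100 nM EPAC1, 250 nM RAP1B-BODIPY-GDP and 50 uM GDP; results are normalized to ATA and DMSO.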
# [5] = target: Rap guanine nucleotide exchange factor 3 (Homo sapiens) (UniProt O95398); test: Confirmatory qHTS for agonist of cAMP-regulated guanine nucleotide exchange factor 3 (EPAC1) (AID 1645881);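 further: EPAC1 catalysed release of BODIPY-GDP from Rap1B seen as fluorescence loss; nearly all actives have a fitted effect of over 75% in size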
# [6] = target: Rap guanine nucleotide exchange factor 4 (Homo sapiens) (UniProt Q8WZA2); test: Confirmatory qHTS for agonist of cAMP-regulated guanine nucleotide exchange factor 4 (EPAC2) (AID 1645884);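 further: nucleotide exchange releases bodipy-GDP from Rap1 and this lowers its fluorescence; nearly all actives have a fitted effect of over 65% in size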
# [7] = target: Rap guanine nucleotide exchange factor 4 (Homo sapiens) (UniProt Q8WZA2); test: Confirmatory qHTS for antagonist of cAMP-regulated guanine nucleotide exchange factor 4 (EPAC2) (AID 1645885); further: nearly all actives have a fitted effect of over 25% in size
# [8] = target: Rap guanine nucleotide exchange factor 3 (Homo sapiens) (UniProt O95398); test: Counterscreen qHTS for antagonist of cAMP-regulated guanine nucleotide exchange factor 3 (EPAC1) (AID 1645888)
# Summary of the method: (§1)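 Rap1B-BODIPY-GDP 250 nM + GDP 50 uM; cpds 7-pt, final 9.74 nM–152 uM (activator mode) or from 7.32 nM upwards (inhibitor mode); RT; FI 480/540 nm at 5 and 30 min, then ± cAMP, reread.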
# [9] = target: Rap guanine nucleotide exchange factor 3 (Homo sapiens) (UniProt O95398); test: Counterscreen qHTS for agonist of cAMP-regulated guanine nucleotide exchange factor 3 (EPAC1) (AID 1645889); further: nearly all actives have a fitted effect of over 40% in size
# Summary of the method: as §1
# [10] = qHTS for Inhibitors of Ubiquitin-specific Protease USP2a Using CHOP2 as the Reporter: K633 Counterscreen (AID 652168)
# Summary of the method: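 Detection-system control: fluorescence of K48-linked DiUb-4IQF substrate (100 nM as added) tracked over time, Ex 525/Em 598, with pinned compounds and no enzyme, in pH 8 Tris buffer containing beta-mercaptoethanol and 0.05% Chaps.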
# [11] = target: Ubiquitin carboxyl-terminal hydrolase 2 (Homo sapiens) (UniProt O75604); test: qHTS for Inhibitors of Ubiquitin-specific Protease USP2a Using CHOP2 as the Reporter: K484 Substrate (AID 652173); conditions: USP2 cleavage of DiUb K48 IQF substrate, fluorescence;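 further: cleavage of internally quenched K48 di-ubiquitin substrate measured as rising fluorescence over time; potency means the concentration at half of the fitted maximal effect; nearly all actives have a fitted effect of over 70% in size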
# Summary of the method: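 Kinetic fluorescence (Ex 525/Em 598) tracked cleavage of an internally quenched K48 di-ubiquitin substrate, added as a 100 nM solution. The enzyme was added as a 5 nM USP2 solution before compound pinning, with no-enzyme controls. Buffer: Tris pH 8, beta-mercaptoethanol, CHAPS.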
# [12] = Primary qHTS for inhibitors of nuclear receptor binding SET domain protein 2 (NSD2) in an isogenic RCH-ACV NSD2 p.E1099K mutant (9B) (AID 1645876); further: potency means the concentration at half of the fitted maximal effect; nearly all actives have a fitted effect of over 70% in size
# [13] = Primary qHTS for inhibitors of nuclear receptor binding SET domain protein 2 (NSD2) in an RCH-ACV wild type WT cells (2C) (AID 1645877); further: potency means the concentration at half of the fitted maximal effect; nearly all actives have a fitted effect of over 70% in size
# [14] = target: Catechol O-methyltransferase (Homo sapiens) (UniProt P21964); test: Confirmatory Screen for Target Class Profiling of Small Molecule Inhibitors of Methyltransferases (AID 1745852; calls by dose curve; further: potency means the concentration at half of the fitted maximal effect); conditions: MTase-Glo luminescence, SAH detection, recombinant enzyme; measured here: COMT max response; stronger effect = lower value
# [15] = target: Guanidinoacetate N-methyltransferase (Homo sapiens) (UniProt Q14353); test: as above; conditions: MTase-Glo luminescence, SAH detection, recombinant enzyme; activity change, negative = inhibition: at 57.3 µM (top of the series) unless noted
# [16] = target: Nicotinamide N-methyltransferase (Homo sapiens) (UniProt P40261); test: as above; conditions: MTase-Glo luminescence, SAH detection, recombinant enzyme; measured here: NNMT max response; stronger effect = lower value
# [17] = target: Phenylethanolamine N-methyltransferase (Homo sapiens) (UniProt P11086); test: as above; conditions: MTase-Glo luminescence, SAH detection, recombinant enzyme; measured here: PNMT max response; stronger effect = lower value
# Sequence of Phenylethanolamine N-methyltransferase (Homo sapiens) (P11086 whole entry, looked up): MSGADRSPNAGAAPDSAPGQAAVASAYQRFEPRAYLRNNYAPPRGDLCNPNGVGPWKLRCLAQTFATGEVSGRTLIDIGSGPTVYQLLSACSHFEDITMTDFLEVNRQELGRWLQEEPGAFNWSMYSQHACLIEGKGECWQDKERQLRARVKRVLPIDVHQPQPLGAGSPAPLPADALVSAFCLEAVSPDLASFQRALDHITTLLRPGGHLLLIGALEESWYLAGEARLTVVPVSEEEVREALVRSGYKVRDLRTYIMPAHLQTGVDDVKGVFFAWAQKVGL
# Sequence of Rap guanine nucleotide exchange factor 4 (Homo sapiens) (Q8WZA2 whole entry, looked up): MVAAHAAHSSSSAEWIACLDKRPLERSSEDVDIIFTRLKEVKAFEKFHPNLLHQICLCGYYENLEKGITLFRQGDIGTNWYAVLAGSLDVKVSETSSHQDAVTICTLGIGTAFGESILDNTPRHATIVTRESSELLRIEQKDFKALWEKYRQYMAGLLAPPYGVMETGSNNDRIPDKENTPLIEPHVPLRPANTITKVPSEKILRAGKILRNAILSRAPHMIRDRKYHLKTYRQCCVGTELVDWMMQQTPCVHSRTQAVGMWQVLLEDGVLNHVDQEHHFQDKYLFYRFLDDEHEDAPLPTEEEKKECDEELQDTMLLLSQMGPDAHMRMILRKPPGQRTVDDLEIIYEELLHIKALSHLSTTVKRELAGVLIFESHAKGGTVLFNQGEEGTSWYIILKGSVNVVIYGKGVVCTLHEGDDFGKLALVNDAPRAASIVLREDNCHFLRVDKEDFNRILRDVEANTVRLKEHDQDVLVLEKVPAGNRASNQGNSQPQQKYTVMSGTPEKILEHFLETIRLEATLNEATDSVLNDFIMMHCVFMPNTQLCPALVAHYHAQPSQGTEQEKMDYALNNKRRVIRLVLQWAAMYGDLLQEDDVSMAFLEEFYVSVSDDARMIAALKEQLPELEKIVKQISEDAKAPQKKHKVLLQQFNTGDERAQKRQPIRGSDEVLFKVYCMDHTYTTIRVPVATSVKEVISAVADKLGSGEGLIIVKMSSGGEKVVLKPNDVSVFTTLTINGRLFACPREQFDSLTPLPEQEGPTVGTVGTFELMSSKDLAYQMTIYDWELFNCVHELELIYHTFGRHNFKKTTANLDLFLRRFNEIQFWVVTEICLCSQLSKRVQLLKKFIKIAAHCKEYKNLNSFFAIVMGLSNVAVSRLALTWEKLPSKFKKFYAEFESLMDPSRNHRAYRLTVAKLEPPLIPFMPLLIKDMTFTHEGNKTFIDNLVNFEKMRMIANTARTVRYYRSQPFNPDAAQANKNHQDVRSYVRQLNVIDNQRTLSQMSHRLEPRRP
# Sequence of N-terminal Xaa-Pro-Lys N-methyltransferase 1 (Homo sapiens) (Q9BV86 whole entry, looked up): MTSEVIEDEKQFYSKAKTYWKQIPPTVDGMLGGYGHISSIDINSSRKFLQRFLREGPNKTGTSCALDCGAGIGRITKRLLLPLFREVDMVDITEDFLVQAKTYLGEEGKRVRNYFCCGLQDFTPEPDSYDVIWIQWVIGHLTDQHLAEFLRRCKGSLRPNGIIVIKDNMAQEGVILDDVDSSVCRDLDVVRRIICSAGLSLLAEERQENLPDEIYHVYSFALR
# Sequence of Rap guanine nucleotide exchange factor 3 (Homo sapiens) (O95398 whole entry, looked up): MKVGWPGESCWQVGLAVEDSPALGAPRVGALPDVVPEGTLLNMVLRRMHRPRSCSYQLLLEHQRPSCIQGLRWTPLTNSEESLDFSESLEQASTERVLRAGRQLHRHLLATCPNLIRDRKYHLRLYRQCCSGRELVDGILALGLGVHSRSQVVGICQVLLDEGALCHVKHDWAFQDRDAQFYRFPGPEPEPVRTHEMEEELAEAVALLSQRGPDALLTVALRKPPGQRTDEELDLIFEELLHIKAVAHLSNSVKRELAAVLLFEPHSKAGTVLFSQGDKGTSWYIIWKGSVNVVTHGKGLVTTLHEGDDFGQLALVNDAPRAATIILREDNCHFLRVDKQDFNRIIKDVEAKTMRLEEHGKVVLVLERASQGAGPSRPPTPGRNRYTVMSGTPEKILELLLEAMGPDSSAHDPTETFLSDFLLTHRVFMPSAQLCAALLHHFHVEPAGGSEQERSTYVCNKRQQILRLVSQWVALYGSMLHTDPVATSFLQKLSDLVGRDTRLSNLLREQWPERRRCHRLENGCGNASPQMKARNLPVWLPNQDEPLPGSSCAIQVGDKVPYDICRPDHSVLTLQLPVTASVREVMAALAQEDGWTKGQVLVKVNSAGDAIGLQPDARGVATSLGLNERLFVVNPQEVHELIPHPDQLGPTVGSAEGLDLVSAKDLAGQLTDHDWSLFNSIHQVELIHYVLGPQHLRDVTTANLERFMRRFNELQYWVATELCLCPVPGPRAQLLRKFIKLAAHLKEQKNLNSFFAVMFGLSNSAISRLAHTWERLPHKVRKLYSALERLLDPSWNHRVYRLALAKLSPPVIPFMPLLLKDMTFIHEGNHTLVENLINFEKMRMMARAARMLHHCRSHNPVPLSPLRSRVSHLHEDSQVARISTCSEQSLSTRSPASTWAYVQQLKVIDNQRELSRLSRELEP
# Sequence of Glutathione peroxidase 1 (Homo sapiens) (P07203 whole entry, looked up): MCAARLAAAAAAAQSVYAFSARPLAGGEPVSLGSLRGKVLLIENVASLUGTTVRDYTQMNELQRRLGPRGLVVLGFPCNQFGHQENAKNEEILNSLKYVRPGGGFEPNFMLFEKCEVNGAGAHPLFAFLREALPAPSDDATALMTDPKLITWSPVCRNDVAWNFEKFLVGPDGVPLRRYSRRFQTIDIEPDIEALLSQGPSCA
# Sequence of Cytochrome P450 2C9 (Homo sapiens) (P11712 whole entry, looked up): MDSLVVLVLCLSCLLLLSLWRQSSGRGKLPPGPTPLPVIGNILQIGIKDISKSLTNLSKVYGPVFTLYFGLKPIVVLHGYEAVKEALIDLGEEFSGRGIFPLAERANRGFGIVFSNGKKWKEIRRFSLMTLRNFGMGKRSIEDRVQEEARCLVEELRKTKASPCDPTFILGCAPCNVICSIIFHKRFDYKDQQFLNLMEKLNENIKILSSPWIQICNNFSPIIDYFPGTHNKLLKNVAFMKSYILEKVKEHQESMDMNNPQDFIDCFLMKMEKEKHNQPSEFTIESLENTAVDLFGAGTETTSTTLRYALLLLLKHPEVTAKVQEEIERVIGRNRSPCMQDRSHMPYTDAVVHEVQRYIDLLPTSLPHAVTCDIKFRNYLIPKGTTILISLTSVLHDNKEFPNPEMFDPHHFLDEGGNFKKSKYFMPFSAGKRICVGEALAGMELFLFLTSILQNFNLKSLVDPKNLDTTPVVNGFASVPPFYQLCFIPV
# Sequence of Catechol O-methyltransferase (Homo sapiens) (P21964 whole entry, looked up): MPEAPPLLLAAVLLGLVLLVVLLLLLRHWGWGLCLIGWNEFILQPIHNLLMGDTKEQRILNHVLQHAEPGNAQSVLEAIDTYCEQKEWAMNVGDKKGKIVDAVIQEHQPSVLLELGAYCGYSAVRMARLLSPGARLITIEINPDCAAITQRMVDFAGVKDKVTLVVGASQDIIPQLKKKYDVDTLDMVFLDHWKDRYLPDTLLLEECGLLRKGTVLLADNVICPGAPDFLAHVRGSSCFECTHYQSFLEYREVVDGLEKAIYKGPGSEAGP
# Sequence of Nicotinamide N-methyltransferase (Homo sapiens) (P40261 whole entry, looked up): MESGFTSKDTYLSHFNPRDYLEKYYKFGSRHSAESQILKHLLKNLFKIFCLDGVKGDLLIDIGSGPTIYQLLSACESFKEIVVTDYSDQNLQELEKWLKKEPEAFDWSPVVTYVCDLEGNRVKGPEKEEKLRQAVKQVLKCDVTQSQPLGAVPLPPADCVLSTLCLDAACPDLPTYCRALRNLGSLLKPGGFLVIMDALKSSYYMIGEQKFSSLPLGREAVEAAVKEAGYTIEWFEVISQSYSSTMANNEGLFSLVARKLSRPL
# Sequence of Ubiquitin carboxyl-terminal hydrolase 2 (Homo sapiens) (O75604 whole entry, looked up): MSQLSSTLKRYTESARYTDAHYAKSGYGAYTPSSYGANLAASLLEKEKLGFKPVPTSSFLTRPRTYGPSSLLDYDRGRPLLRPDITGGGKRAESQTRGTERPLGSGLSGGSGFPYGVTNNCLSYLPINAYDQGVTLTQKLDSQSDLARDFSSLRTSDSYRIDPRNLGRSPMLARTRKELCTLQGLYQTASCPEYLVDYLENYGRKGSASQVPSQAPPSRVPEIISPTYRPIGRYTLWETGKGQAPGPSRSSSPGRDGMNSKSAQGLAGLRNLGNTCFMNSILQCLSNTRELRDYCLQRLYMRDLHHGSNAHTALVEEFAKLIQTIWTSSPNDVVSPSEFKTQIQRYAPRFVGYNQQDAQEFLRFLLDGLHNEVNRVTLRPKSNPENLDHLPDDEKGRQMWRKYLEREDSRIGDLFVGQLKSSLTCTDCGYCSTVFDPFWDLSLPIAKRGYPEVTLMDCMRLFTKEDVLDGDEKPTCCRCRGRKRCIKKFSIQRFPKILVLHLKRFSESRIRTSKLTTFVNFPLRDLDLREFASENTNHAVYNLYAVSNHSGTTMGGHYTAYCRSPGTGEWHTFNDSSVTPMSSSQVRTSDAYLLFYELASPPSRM
smiles,measurement,setting,value
O=c1c2cc3c(cc2nc2sc(Nc4ccccc4)nn12)OCO3,Potency,[1],inactive
Cc1cc(C)n2c(Nc3c(C)cccc3C)c(-c3ccsc3)nc2n1,Potency,[1],inactive
CNc1sc(-c2cccc3ccccc23)nc1C#N,Potency,[1],inactive
Cc1cccc2nc(-c3ccc(Cl)s3)c(Nc3ccc4c(c3)OCCO4)n12,Potency,[1],3.25 µM (active)
O=S(=O)(c1cccc(Cl)c1)n1c(/C=C/c2ccccc2Cl)nc2ccccc21,Potency,[1],6.76 µM (active)
Clc1cccc(-c2nc3ccccn3c2Nc2ccc3c(c2)OCCO3)c1,Potency,[1],4.09 µM (active)
Cc1c(Cl)ccc2sc(N3CCN(C(=O)C4CC4)CC3)nc12,Potency,[1],inactive
CCOc1ccccc1N1CC(c2nc3ccccc3n2CCCCOc2cc(C)ccc2C)CC1=O (stereo not drawn),Potency,[1],inactive
COc1ccc(Nc2ncnc3sc4c(c23)CCCC4)cc1,Potency,[1],15.8 µM (active)
COc1cc2nc(N3CCCCC3)nc(NC3CC3)c2cc1OC,Potency,[1],34.5 µM (active)
COc1cc2c(NC3CCN(C(C)C)CC3)nc(N3CCCN(C4CCCCC4)CC3)nc2cc1OCCCN1CCCCC1,Potency,[1],34.5 µM (active)
COc1ccc(C(=O)Nc2noc3ccccc23)cc1,Potency,[1],39.8 µM (active)
COc1cc2nc(N3CCOCC3)nc(NC(C)C)c2cc1OC,Potency,[1],34.5 µM (active)
Cc1cc(-c2nc(CN3CCC(C(=O)NCCCN4C[C@H](C)C[C@H](C)C4)CC3)co2)ccc1F,Potency,[2],inactive
same,Potency,[3],inactive
CCCOc1ccccc1C(=O)Nc1nc2c(s1)CCCC2,Potency,[1],inactive
Fc1cc(Nc2nc(-c3ccncc3)nc3ccccc23)ccc1N1CCNCC1,Potency,[1],21.8 µM (active)
CCCn1c(/C=C/c2ccccc2)nc2ccccc21,Potency,[1],inactive
Cc1ccc2nc(-c3ccc(O)cc3)c(Nc3ccc(Cl)cc3)n2c1,Potency,[1],inactive
Cc1cccc(OCCCSc2nc(-c3ccc(C(C)(C)C)cc3)nc3cc(=O)[nH]n23)c1C,Potency,[2],13.5 µM (active)
same,Potency,[4],37.9 µM (active)
same,Potency,[5],inactive
same,Potency,[6],inactive
same,Potency,[7],inactive
same,Potency,[8],inactive
same,Potency,[9],inactive
COc1cc2nc(Nc3ccc(C)c(C)c3)nc(N)c2cc1OC,Potency,[1],39.8 µM (active)
Cc1cc(F)ccc1S(=O)(=O)Nc1cnccc1C(=O)Nc1nc(-c2ccccc2)cs1,outcome,[10],inactive
same,Potency,[11],0.968 µM (active)
same,Potency,[1],21.8 µM (active)
S=C(Nc1ccccn1)c1ccccn1,Potency,[1],10.3 µM (active)
COc1ccc(C(=O)Nc2onc3c2CCCC3)cc1,Potency,[1],inactive
Cc1cccc(C(=O)Nc2sc3c(c2C(=O)O)CCCC3)c1,Potency,[1],35.5 µM (active)
same,Potency,[5],inactive
same,Potency,[6],inactive
same,Potency,[7],inactive
same,Potency,[8],inactive
same,Potency,[9],inactive
CC(NC(=O)c1sc2ncccc2c1-n1cccc1)c1ccccc1 (stereo not drawn),Potency,[1],28.2 µM (active)
same,Potency,[5],inactive
same,Potency,[6],inactive
same,Potency,[7],inactive
same,Potency,[8],inactive
COc1cc2c(NC3CCN(C(C)C)CC3)nc(N3CCCCCC3)nc2cc1OCCCN1CCCC1,Potency,[1],30.8 µM (active)
COc1cccc(NC(=O)CN(CCc2ccccc2)S(=O)(=O)c2ccc(Cl)cc2)c1,Potency,[1],8.51 µM (active)
COc1ccccc1C(=O)Nc1onc2c1CCCC2,Potency,[1],inactive
COc1cc2c(NC3CCN(C(C)C)CC3)nc(N3CCCN(CC4CCCCC4)CC3)nc2cc1OCCCN1CCCC1,Potency,[1],34.5 µM (active)
COc1cc2c(NC3CCN(C(C)C)CC3)nc(N3CCCN(CC4CCCCC4)CC3)nc2cc1OCCCN1CCCCC1,Potency,[1],43.5 µM (active)
COC(=O)c1ccc(NC(=O)CSc2nc3ccc(OC)cc3[nH]2)cc1,Potency,[1],inactive
CCCCOc1ccc(CC/C=C2\SC(=O)N(CCN)C2=O)cc1,Potency,[12],9.2 µM (active)
same,Potency,[13],8.2 µM (active)
Oc1cccc(Nc2ccnc3[nH]c4ccccc4c23)c1,Potency,[12],4.11 µM (active)
same,Potency,[13],4.11 µM (active)
same,activity,[14],-17.6%
same,Potency,[15],48.2 µM (active)
same,activity,[16],-74.1%
same,activity,[17],-25.8%
same,Potency,[3],inactive
